This passage reports binding response (% of control) results from PubChem BioAssay AID1415 (NMMLSC, 2008).

In all, about 220,000 compounds went through this assay and about 710 (0.32%) were called active. The sample holds actives, similar compounds and a random draw of the others, so the mix is not that of the screen. Values without a mark were called inactive. Cut-off read from the data, not from the text of the source: active = binding response below about 49% or above about 150%; inactive = in between.

The experiment deals with Guanine nucleotide-binding protein G(o) subunit alpha (Homo sapiens) (UniProt P09471). The experiment can be described thus: modulators of RGS4 binding to Galphao, primary screen, biochemical, multiplexed bead flow cytometry (AID 1415).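 Note: fluorescent Galphao activated with aluminum fluoride binding bead-coupled RGS4.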 Conditions: at 10 µM, actives lie on both sides.
Guanine nucleotide-binding protein G(o) subunit alpha (Homo sapiens), sequence (P09471 whole entry, looked up): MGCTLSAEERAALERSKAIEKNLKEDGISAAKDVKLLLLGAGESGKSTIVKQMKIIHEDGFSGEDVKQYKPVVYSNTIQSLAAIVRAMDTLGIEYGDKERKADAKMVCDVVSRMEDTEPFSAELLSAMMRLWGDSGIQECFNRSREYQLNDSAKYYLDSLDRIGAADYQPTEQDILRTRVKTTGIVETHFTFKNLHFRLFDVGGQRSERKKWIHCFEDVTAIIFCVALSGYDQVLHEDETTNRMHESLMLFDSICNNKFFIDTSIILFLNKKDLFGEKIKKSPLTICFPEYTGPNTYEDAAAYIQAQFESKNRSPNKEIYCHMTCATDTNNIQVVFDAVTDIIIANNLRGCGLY
In the case of `Cc1cc(NC(=O)OC(C)C)ccc1-c1ccc(NC(=O)OC(C)C)cc1C`, the binding response (% of control) was 96.1%.

As to `COc1ccccc1CCNC(=O)c1cnccn1`, the binding response (% of control) is 97.6%.

With `CCCCCCCN=C(C)c1ccccc1O`, the binding response (% of control) is 103%.

`CC(C(=O)O)n1cnc2sc3c(c2c1=O)CCCC3` (configuration not stated): the binding response (% of control) is 94.7%.

For the compound `O=C(CN(C(=O)c1csnn1)c1cccc(F)c1)NCc1ccc(F)cc1`, the binding response (% of control) was 97.4%.

On to `COc1ccc(CCNS(=O)(=O)c2cccc3cccnc23)cc1OC`, for which the binding response (% of control) is 97.9%.

With `COc1cc(C(CCN2CCN(c3ccccc3)CC2)c2c(OC)cc(OC)c3ccc(=O)oc23)cc(OC)c1OC` (configuration not stated), the binding response (% of control) was 101%.

As for `CCCNC(=S)NC1CC2CCCC(C1)N2CC(C)C` (configuration not stated), the binding response (% of control) was 99.3%.

As for `CC(NC(=O)C(=O)Nc1nccs1)c1ccccc1` (configuration not stated), the binding response (% of control) is 94.3%.

Turning to `CCC(=O)Nc1cccc(C2=NOC3(C2)C[C@@H](C(N)=O)N(C(=O)c2cc([N+](=O)[O-])cc([N+](=O)[O-])c2C)C3)c1` (some centres not stated), the binding response (% of control) is 96%.

`COc1ccc(CC(=O)n2nc(-c3cccnc3)nc2N)cc1`: the binding response (% of control) was 96.8%.

In the case of `COc1ccc(OC)c(/C=N/NC(=O)CSc2nnc(C)n2-c2ccccc2)c1`, the binding response (% of control) is 96.1%.

As for `Cc1ccc(S(=O)(=O)NCC(=O)OCC(=O)N2CCc3ccccc32)cc1`, the binding response (% of control) is 204% [activator] (active).

On to `CN1CCN(S(=O)(=O)c2ccc(N3CCN(S(=O)(=O)c4cccs4)CC3)nc2)CC1`, for which the binding response (% of control) was 101%.

As for `CCCn1nnnc1NC(=O)COc1ccc(Cl)cc1C`, the binding response (% of control) was 22.6% (active).

For `CCN(CC)S(=O)(=O)c1ccc(NC(=O)c2cccnc2Cl)c(NC(=O)c2cccnc2Cl)c1`, the binding response (% of control) was 101%.

Consider `CC(=O)c1ccc(S(=O)(=O)N2CCN(C(=O)/C=C/c3ccc4ccccc4n3)CC2)cc1`, for which the binding response (% of control) was 84%.

Regarding `CCc1n[nH]c(=S)n1/N=C/c1c[nH]c2ccc(Br)cc12`, the binding response (% of control) was 103%.

As for `Cc1ccc(-c2c[n+](=O)c3c(n2[O-])CCC3)cc1`, the binding response (% of control) is 101%.

As to `CC(=O)c1cc(-c2ccccc2)n(CC(=O)NC2CCCCC2)c1C`, the binding response (% of control) is 94.2%.

Take `CCOC(=O)c1ccc(NC(=O)c2nc[nH]c2C(=O)N[C@@H](CCCCNC(=O)OC(C)(C)C)C(=O)OC(C)(C)C)cc1`: the binding response (% of control) is 96.7%.

`Cn1c(SCC(=O)N2CCCc3ccccc32)nc2ccccc2c1=O`: the binding response (% of control) was 89.2%.

Take `COC(=O)CCCC1=CC2=C(c3ccccc3)C(=O)C(C)(OC(=O)C3CCCC3)C(=O)C2=CN1c1ccc(OC)cc1` (configuration not stated): the binding response (% of control) is 97%.

In the case of `CS(=O)(=O)c1sc(C(=O)NC(=S)Nc2ccc(OC(F)(F)F)cc2)c2c1C=CCC2`, the binding response (% of control) is 113%.

Regarding `O=C(NC1CCc2ccccc21)C12CN(Cc3ccccc3)CC1C(c1cccc([N+](=O)[O-])c1)=NO2` (configuration not stated), the binding response (% of control) was 99.7%.

With `Cc1cs/c(=N\N=C\c2ccc(O)cc2)n1Cc1ccco1`, the binding response (% of control) is 99.6%.

For the compound `O=C(CSc1ccc([N+](=O)[O-])cn1)Nc1ccc(N2CCOCC2)c(Cl)c1`, the binding response (% of control) was 94.7%.

For `O=C(Nc1cc(Cl)cc(Cl)c1)C(NCCCO)c1ccccc1` (configuration not stated), the binding response (% of control) is 102%.

As for `O=C(Cc1c[nH]c2ccccc12)OCCOC(=O)Cc1c[nH]c2ccccc12`, the binding response (% of control) was 97.3%.

With `Oc1ccc2ccccc2c1N=Nc1nccs1`, the binding response (% of control) was 99.9%.

Regarding `COc1cc(OC)cc(C(=O)NCCSCc2ccco2)c1`, the binding response (% of control) was 93.2%.

As for `N#Cc1nc(COc2ccc(-c3ccccc3)cc2)oc1NCc1cccnc1`, the binding response (% of control) was 153% [activator] (active).

Turning to `Cn1c(=O)c2c(n(Cc3ccccc3)c1=O)NC(=O)C2CC(=O)N1CCc2ccccc2C1` (configuration not stated), the binding response (% of control) was 21.4% (active).

Consider `O=C(CSC1=NCCS1)Nc1nc(-c2ccccc2)cs1`, for which the binding response (% of control) is 83.7%.

Take `COc1cc(C2/C(=C(\O)c3ccc4c(c3)CC(C)O4)C(=O)C(=O)N2Cc2ccco2)ccc1O` (configuration not stated): the binding response (% of control) was 18.3% (active).

As for `COCCCNC(=O)CN1CCN(Cc2ccccc2Cl)C1=O`, the binding response (% of control) was 103%.

`CCOc1ccc(-c2ccc(SCC(=O)N3CCOCC3)nn2)cc1`: the binding response (% of control) is 104%.

Consider `CCN(CC)CCOc1ccc2c(c1)C(=NNC(=O)c1ccccn1)c1cc(OCCN(CC)CC)ccc1-2`, for which the binding response (% of control) is 172% [activator] (active).

`COc1ccc(C)cc1S(=O)(=O)N(CC(=O)Nc1cccc([N+](=O)[O-])c1)c1ccc(C)cc1`: the binding response (% of control) is 87.7%.

`O=C(CSc1ccc2nnc(-c3ccccc3)n2n1)N1CCCc2ccccc21`: the binding response (% of control) is 156% [activator] (active).

On to `CCOC(=O)C1=C(C)NC(=O)N(C(C)=O)C1c1ccc(Cl)cc1` (configuration not stated), for which the binding response (% of control) is 115%.

With `CCC(=O)Nc1nc(OC)cc(OC)n1`, the binding response (% of control) was 102%.

In the case of `COCC(C)n1c(C)cc(C(=O)COc2ccc(C)nc2[N+](=O)[O-])c1C` (configuration not stated), the binding response (% of control) was 99.8%.

Regarding `Cc1cc(C)cc(N(CC(=O)Nc2c(C)n(C)n(-c3ccccc3)c2=O)S(C)(=O)=O)c1`, the binding response (% of control) is -43.6% (active).

With `O=C(OCC1O[C@@H](OC(=O)c2cc(O)c(O)c(O)c2)[C@@H](OC(=O)c2cc(O)c(O)c(O)c2)[C@@H](OC(=O)c2cc(O)c(O)c(O)c2)[C@@H]1OC(=O)c1cc(O)c(O)c(O)c1)c1cc(O)c(O)c(O)c1` (some centres not stated), the binding response (% of control) was 1.38% (active).

Consider `COc1ccc(C2=NOC(COC(=O)c3ccc4ccccc4n3)C2)cc1` (configuration not stated), for which the binding response (% of control) is 99.3%.

For the compound `CC(C)C(NS(=O)(=O)c1cccs1)C(=O)Nc1nc(C(C)(C)C)cs1` (configuration not stated), the binding response (% of control) was 99%.

For the compound `COCCCNC(=S)N(Cc1ccccc1)Cc1ccc(F)cc1`, the binding response (% of control) is 106%.

For `O=S(=O)(NC(=S)Nc1ccccc1)c1ccc(F)cc1`, the binding response (% of control) is 103%.

As for `CC(C)=CCc1c(O)c(CC=C(C)C)c2occ(-c3ccc(O)cc3)c(=O)c2c1O`, the binding response (% of control) is 96.8%.

As for `Cc1ccccc1CC1(CO)CCCN(C(=O)c2cc(-c3ccccc3)no2)C1` (configuration not stated), the binding response (% of control) is 110%.

As to `O=C(CC1SCCNC1=O)Nc1ccc(Cl)cc1` (configuration not stated), the binding response (% of control) is 102%.

Turning to `COc1ccc(Cl)cc1C(=O)NNC(=O)c1nc2nc(C)cc(C)n2n1`, the binding response (% of control) is 103%.

As to `COC(=O)CCCC1=CC2=CC(=O)C(C)(OC(=O)c3cccs3)C(=O)C2=CN1c1cccc(C#N)c1` (configuration not stated), the binding response (% of control) is 96%.

For `COC(=O)c1c(C(=O)OC)c(-c2cccc(C)c2)n2c1CS(=O)C2` (configuration not stated), the binding response (% of control) was 91.5%.

For the compound `CC(C)=CCC/C(C)=C/C(=O)O`, the binding response (% of control) is 92.6%.

As to `CCN(C(=O)COC(=O)c1cc(S(=O)(=O)N2CCc3ccccc32)ccc1OC)C1CCS(=O)(=O)C1` (configuration not stated), the binding response (% of control) was 104%.

Turning to `Cc1ccccc1C1=NC(C(F)(F)F)(C(F)(F)F)c2c(n(-c3ccc(F)cc3)c(=O)[nH]c2=O)N1`, the binding response (% of control) is 104%.

On to `CCCCC1=CC2=CC(=O)C(C)(OC(=O)CC)C(=O)C2=CN1CCCOC(C)C` (configuration not stated), for which the binding response (% of control) was 96%.

As to `[O-][n+]1c2c(nn1-c1ccc(Cl)c(Cl)c1)-c1nonc1CC2`, the binding response (% of control) was 106%.

With `C/C(=N\NC(=S)NC(C)C)c1ccc(C(C)(C)C)cc1`, the binding response (% of control) was 102%.

In the case of `Cc1ccc(N2C(=O)C3C(c4ccccc4)(C2=O)C3(c2ccccc2)c2ccccc2)cc1` (configuration not stated), the binding response (% of control) was 8.37% (active).

With `Cc1ccc(C2NC(C(=O)O)CS2)cc1` (configuration not stated), the binding response (% of control) is 103%.

With `CCOC(=O)C1Sc2[nH]c(=O)sc2C(c2ccc(Cl)cc2)C1C(=O)OCC` (configuration not stated), the binding response (% of control) is -41.2% (active).

With `CCN(CC)CCn1cnc2c1c(=O)n(CCOC(=O)c1cc(OC)c(OC)c(OC)c1)c(=O)n2C`, the binding response (% of control) was 155% [activator] (active).

Take `CCc1c(C)nc2cc(-c3cccs3)[nH]n2c1=O`: the binding response (% of control) was 93.5%.

Regarding `CCCn1cc(SCC(N)=O)c2ccccc21`, the binding response (% of control) is 82.2%.

As for `O=C(CN1CCCCCC1)N1c2ccccc2Sc2ccc(C(F)(F)F)cc21`, the binding response (% of control) was 89.3%.

In the case of `CCOc1ccccc1NC(=O)c1cc(S(=O)(=O)N2CCC3(CC2)OCCO3)ccc1F`, the binding response (% of control) was -0.18% (active).

In the case of `NC(=O)[C@H]1CC2(CC(c3cccc(NC(=O)[C@H]4CCC(=O)N4)c3)=NO2)CN1C(=O)c1ccccc1C(=O)c1ccccc1` (some centres not stated), the binding response (% of control) was 101%.

For the compound `O=C(CSc1nnc(-c2cccs2)n1Cc1ccccc1)N1CCc2ccccc2C1`, the binding response (% of control) is 99.4%.

Turning to `CCC(C)NC(=O)CN(C1CCCCC1)S(C)(=O)=O` (configuration not stated), the binding response (% of control) is 99.8%.

Take `CCN(CC)CCN1C(=O)C(=O)/C(=C(/O)c2ccc(OC)c(OC)c2)C1c1ccccn1` (configuration not stated): the binding response (% of control) was 99.2%.

On to `COc1ccccc1-n1c(-c2cc(-c3ccco3)[nH]n2)n[nH]c1=S`, for which the binding response (% of control) was 7.03% (active).

For the compound `COC(=O)c1c(C)oc(C)c1S(=O)(=O)NCc1ccc(Cl)cc1`, the binding response (% of control) is 98.2%.

Consider `Cc1[nH]c2ccccc2c1/C=N\NC(=O)Cn1nnc(-c2ccccc2)n1`, for which the binding response (% of control) is 102%.

As to `C=CCC1(CC=C)CCCN1C(=O)CC1C(=O)NCCN1Cc1ccccc1OC` (configuration not stated), the binding response (% of control) is 102%.

With `Cc1c(C(=O)Nc2ccccc2Cl)oc2ccc(S(=O)(=O)N3CCC4(CC3)OCCO4)cc12`, the binding response (% of control) is 106%.

On to `O=C(COc1ccccc1)N1CCc2ccccc2C1`, for which the binding response (% of control) was 103%.

As to `C#CCO[C@@H]1C[C@H](n2cnc3c(=O)[nH]c(NC(=O)C(C)C)nc32)O[C@@H]1CO`, the binding response (% of control) is 81.4%.

Turning to `C=CCn1c(Cn2nnc3ccccc32)nnc1SCC(=O)N/N=C/c1cc(Br)cc(OC)c1O`, the binding response (% of control) is -38.5% (active).

As to `CCOC(=O)c1ccc(NC(=O)c2nc[nH]c2C(=O)NCc2ccccc2)cc1`, the binding response (% of control) is 103%.

As for `COC(=O)[C@H]1Cc2cnoc2C[C@]1(C)C(=O)O`, the binding response (% of control) is 101%.

As to `CCOc1ccccc1NC(=O)CCN1CCN(S(=O)(=O)c2ccc(OC)cc2)CC1`, the binding response (% of control) was 97%.

Consider `O=S(=O)(c1ccccc1)N(CC(O)CN1CCCCC1)c1ccccc1` (configuration not stated), for which the binding response (% of control) was 103%.

As to `CCOC(=O)C1C(c2ccc(Cl)cc2)NC(=S)NC1(O)C(F)(F)F` (configuration not stated), the binding response (% of control) was 102%.

For `Nc1ccc(C(=O)OCC(=O)NC2CCCc3ccccc32)cc1[N+](=O)[O-]` (configuration not stated), the binding response (% of control) was 98.3%.

In the case of `C/C=C\C=C\C(=O)N1CC2(CC(c3cccc(NC(=O)/C(C)=C\C)c3)=NO2)C[C@H]1C(N)=O` (some centres not stated), the binding response (% of control) is 103%.

For `COCCNC(=S)N/N=C/c1c(C)[nH]c2ccccc12`, the binding response (% of control) is 159% [activator] (active).

Turning to `Nc1ccccc1Sc1cc(Cl)nnc1Cl`, the binding response (% of control) was 97.6%.

Turning to `C=CCn1c(=NC(=O)c2ccc(S(=O)(=O)N3CCCC3)cc2)sc2cc(NC(C)=O)ccc21`, the binding response (% of control) is 94.5%.

Consider `C#CCOCCOCCOCCNc1nc(N2CCN(C(=O)[C@H](C(C)C)n3cc(CCO)nn3)CC2)nc(N2CCN(C(=O)[C@H]([C@@H](C)CC)n3cc(CCCN=C(N)N)nn3)CC2)n1`, for which the binding response (% of control) was 101%.
